# Results filed as inconclusive are left out. Calls of active or inactive are those of the source. The calls were made as follows, unless noted: active = hit-call score of the fitted dose curve at least 0.9, where 1 is the maximum; inactive = score below 0.9.
# What was measured:
# [1] = CCTE_Mundy_HCI_iCellGluta_NOG_NeuriteLength: CCTE's Neurite Outgrowth Assay in iCellGluta cells for Neurite Length, Mundy Lab (AID 2284318; active = hit-call score of the fitted dose curve at least 0.9, where 1 is the maximum)
# Procedure, shortened: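 Automated high-content imaging of betaIII-tubulin (Alexa Fluor-488) and Hoechst-stained cells gave neurite length, normalized to the DMSO baseline.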
# [2] = IUF_NPC1_cytotoxicity_72hr: Cytotoxicity Assessment at 72 hours in the Leibniz Research Institute for Environmental Medicine (IUF) Neural Progenitor Cell Proliferation Assay (NPC1) (AID 2284332; active = hit-call score of the fitted dose curve at least 0.9, where 1 is the maximum;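 also: rising LDH signal means more cytotoxicity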)
# Procedure, shortened: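 hNPC spheres (fetal brain, gestational week 16-19) grown under proliferative EGF/FGF conditions, pH 7.2-7.6, were treated continuously for 72 h. Cytotoxicity came from LDH-coupled resazurin fluorescence in each well's supernatant.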
# IYD (gene 389434) = assay: CCTE_GLTED_hIYD: CCTE's human Iodotyrosine Deiodinase (xIYD) Inhibition Assay, Great Lakes Toxicology and Ecology Division (GLTED) Lab (AID 2284317; active = hit-call score of the fitted dose curve at least 0.9, where 1 is the maximum;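 also: cell-free human IYD enzyme made in baculovirus insect cells; iodide freed from monoiodotyrosine measured by cerium arsenite color change at 420 nm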)
# Procedure, shortened: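 First, recombinant human IYD (baculovirus-insect cells), MIT and chemical incubated 3 h. Next, iodide isolated on Dowex. Finally, Sandell-Kolthoff rate read at 420 nm, with platewise normalization to MNT and solvent controls.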
# [3] = CCTE_Deisenroth_5AR_NBTE_donor: CCTE's 5alpha-reductase NanoBRET Target Engagement Assay […], Deisenroth Lab (AID 2284319); conditions: actives raise or lower the signal
# Procedure, shortened: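 HEK293T cells transiently expressing SRD5A2-NanoLuc, exposed 5 h to chemicals (8 points, 10 nM - 29.9 uM), with testosterone tracer for the final 2 h. Donor luminescence at 460 nm read after Nano-Glo substrate plus extracellular NanoLuc inhibitor; bidirectional fit versus DMSO.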
# [4] = CCTE_Deisenroth_5AR_NBTE_acceptor: CCTE's 5alpha-reductase NanoBRET Target Engagement Assay - Autofluorescence Screen, Deisenroth Lab (AID 2284321); conditions: actives raise or lower the signal;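 also: compound fluorescence in the acceptor channel under 460 nm excitation flags autofluorescence artifacts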
# Procedure, shortened: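 Acceptor-channel fluorescence flags artifacts, with excitation fixed at 460 nm. Nominal 100 uM chemical samples were read in triplicate runs, and signal changes were fitted in both directions relative to DMSO.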
# SRD5A2 (gene 6716) = assay: CCTE_Deisenroth_5AR_NBTE_ratio: CCTE's 5alpha-reductase NanoBRET Target Engagement Assay - Ratio, Deisenroth Lab (AID 2284322); conditions: actives raise or lower the signal
# Procedure, shortened: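 Reverse-transfect HEK293T with pNLF1-C-SRD5A2, express 20 h. Pre-incubate cells with chemical 3 h (8-point series, 10 nM - 29.9 uM, duplicate). Add testosterone tracer, 2 h more. Add substrate/inhibitor, read donor and acceptor emission.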
# [5] = CCTE_Deisenroth_DEVTOX-GLR_legacy_CellCount: (Legacy) Viability Assessment in CCTE's DevTox GLR-Endo Assay, Deisenroth Lab (AID 2284331); conditions: actives raise or lower the signal
# Procedure, shortened: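 Human pluripotent RUES2-GLR cells differentiated 48 h with two 24-h-interval exposures, 10-point 1 nM–200 uM series, 0.2% DMSO. Fixed nuclei counted by high-content imaging (5 fields/well); bidirectional fit vs DMSO, n≥4.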
structure (smiles),measurement,setting,value
CCCCC(CC)COC(=O)COc1ccc(Cl)cc1C (stereo not drawn),AC50,[1],33.4 µM (active)
same,outcome,[2],inactive
CCCCCCCCOC(=O)c1ccc(O)cc1,AC50,IYD (gene 389434),39.6 µM (active)
CCCCCCCCCCCCN1CCOCC1,AC50,IYD (gene 389434),51 µM (active)
same,outcome,[3],inactive
same,outcome,[4],inactive
same,outcome,SRD5A2 (gene 6716),inactive
CC(=O)C1=C(C)[C@@H]2C[C@@]3(C1)[C@H](C)CC[C@H]3C2(C)C,outcome,[3],inactive
same,outcome,[4],inactive
same,outcome,SRD5A2 (gene 6716),inactive
CC(C)Cc1ccc(C(C)C(=O)O)cc1 (stereo not drawn),AC50,[1],15 µM (active)
same,outcome,[5],inactive
same,outcome,[2],inactive

# — PubChem BioAssay (EPA / NIEHS)
